According to PubChem BioAssay AID1048 (The Scripps Research Institute Molecular Screening Center, 2008):
Out of some 99,000 compounds screened, about 390 (0.39%) were called active. Many of the other results were omitted from the sample, so actives are more common in it than they were. Unmarked numbers belong to inactive results. No stated cut-off is given here; in the data, active means TR-FRET ratio above about 2000; inactive means the rest.

Test: signal artefacts in PPARgamma/SRC-3 readout – biochemical, TR-FRET ratio, artefact control for PPARgamma SRC-3 recruitment agonists (AID 1048)
Settings: TR-FRET artefact counter-screen, PPARgamma/SRC-3 format; at 8 µM; stronger effect = higher value
With `COCCN(C(=S)Nc1ccccc1OC)C1CCN(C(C)C)CC1` the TR-FRET ratio was 1690.
For `CCN(CC)c1ccc(C(=O)N/N=C(\C)c2cccc(OC)c2)cc1`, the TR-FRET ratio was 1500.
For `O=C1CCCC(O)=C1N=Nc1ccc2ncsc2c1`, the TR-FRET ratio was 1660.
`O=[N+]([O-])c1ccccc1SNc1ccccn1` gave a TR-FRET ratio of 1510.
With `CN1/C(=C\C(=O)c2cccnc2Cl)C(C)(C)c2ccccc21` the TR-FRET ratio was 1630.
With `COc1cc(COCC(O)CN2CCN(Cc3ccc4c(c3)OCO4)CC2)cc(OC)c1OC` (stereo unspecified) the TR-FRET ratio was 1800.
Molecule `CN(C)/N=C/c1cn(-c2ccccc2)nc1-c1cccnc1` has a TR-FRET ratio of 1610.
With `COc1ccc(C(=O)Nc2ccc(NC(=O)C(C)C)nc2)cc1` the TR-FRET ratio was 1500.
`CC(=O)c1cccc(CN2CCC(CO)(Cc3ccccc3)CC2)c1` showed a TR-FRET ratio of 1520.
Molecule `CN(CCc1cnn(C)c1)Cc1cn(C)nc1-c1ccccc1F` has a TR-FRET ratio of 1360.
Molecule `CC(C)(C)C1CCC(C(=O)Nc2cccnc2)CC1` (stereo unspecified) has a TR-FRET ratio of 1510.
Molecule `CC(C)(C)c1ccc(NC(=O)COC(=O)CCc2nc3ccccc3c(=O)[nH]2)cc1` has a TR-FRET ratio of 1560.
In the case of `O=C(O)c1ccc2c3c(cccc13)C(=O)N(OS(=O)(=O)c1ccccc1)C2=O`, the TR-FRET ratio was 1490.
Molecule `CCOC(=O)C1(CCOc2ccccc2)CCN(C(=O)c2cncs2)CC1` has a TR-FRET ratio of 1510.
For `CCn1nc(C)cc1C(=O)N1CCCC(C(=O)c2cccc(OC)c2)C1` (stereo unspecified), the TR-FRET ratio was 1380.
Molecule `CCOC(=O)C1CCCN(C(=O)/C=C/c2ccc(OC)cc2)C1` (stereo unspecified) has a TR-FRET ratio of 1570.
`CCOc1ccc(NC(=O)CSc2nc3ccccc3c(=O)n2Cc2cccs2)cc1` gave a TR-FRET ratio of 1640.
With `COC(=O)c1ccc(C(=O)OC)c(NC(=S)N2CCN(c3ccc(F)cc3)CC2)c1` the TR-FRET ratio was 1500.
For `CCSc1nc(C)c(CCOc2cccc(C)c2)c(=O)[nH]1`, the TR-FRET ratio was 1860.
Work on `COc1ccc(CC(NC(C)=O)C(=O)NC2CCN(C(=O)C3CC3)CC2)cc1OC` (stereo unspecified) yielded a TR-FRET ratio of 1430.
`C/C(N)=C(/C#N)C(=O)COC(=O)c1cc(-c2ccccc2)nc2ccc(Br)cc12` showed a TR-FRET ratio of 1450.
`CCn1ccnc1CN(C)Cc1nc(-c2ccc3c(c2)OCO3)no1` showed a TR-FRET ratio of 1670.
For `COc1ccc(OC)c(C(=O)c2ccc(C(=O)N3CCN(Cc4csc(C)n4)CC3)cc2)c1`, the TR-FRET ratio was 1600.
In the case of `COc1cc(C(=O)Nc2cc(C(F)(F)F)ccc2N2CCOCC2)ccc1O`, the TR-FRET ratio was 1560.
With `CC(C)CNC(=O)C(=O)Nc1ccc(N(C)C)cc1` the TR-FRET ratio was 1510.
`CCOC(=O)c1c(C)n(C)c2ccc(OC)c(NS(=O)(=O)CC)c12` gave a TR-FRET ratio of 1490.
Work on `COc1ccc2c(CC(=O)OCC(=O)Nc3ccccc3[N+](=O)[O-])coc2c1` yielded a TR-FRET ratio of 1720.
Molecule `Cc1cccc(-c2ncc(CN3CCC(CO)(CCCc4ccccc4)CC3)cn2)c1` has a TR-FRET ratio of 1420.
`Cc1cc(C2=NNC(=Nc3ccc(S(=O)(=O)N4CCOCC4)cc3)SC2)c(C)n1CC1CCCO1` (stereo unspecified) gave a TR-FRET ratio of 1650.
`O=C(C1CCN(C2CCN(Cc3cccc4c3OCO4)CC2)CC1)N1CCOCC1` gave a TR-FRET ratio of 1420.
For `CCOP(=O)(OCC)C(Nc1ccc([N+](=O)[O-])cc1)c1ccc(Cl)cc1` (stereo unspecified), the TR-FRET ratio was 1560.
Work on `COc1ccc(C2CC(c3cccs3)=NN2C(=O)COC(=O)c2cc3ccccc3cc2O)cc1OC` (stereo unspecified) yielded a TR-FRET ratio of 1600.
In the case of `COc1ccc2c(c1)C(SCC(=O)NCc1ccccc1)CC(C)(C)O2` (stereo unspecified), the TR-FRET ratio was 1590.
Molecule `Cn1nnnc1NCc1ccc(Cl)c(Cl)c1` has a TR-FRET ratio of 1750.
With `Cc1nc(N2CCC(C)CC2)c2c(C)c(C(=O)Nc3cc(F)ccc3C)sc2n1` the TR-FRET ratio was 2360 (active).
In the case of `Cc1ccc(-c2cc(C(=O)NCc3cn(C)nc3C)c3cc(Br)ccc3n2)cc1`, the TR-FRET ratio was 3150 (active).
Work on `CN(CC(=O)N1CCN(c2ccccc2)CC1)S(=O)(=O)c1cccs1` yielded a TR-FRET ratio of 1700.
With `O=C(O)Cc1ccc(-c2ccccc2)cc1` the TR-FRET ratio was 1600.
With `COc1ccc(C)cc1NC(=O)Nc1ccccc1SC` the TR-FRET ratio was 1480.
Molecule `Cc1cc(OCC(=O)NC2CCN(C)CC2)ccc1[N+](=O)[O-]` has a TR-FRET ratio of 1610.
With `O=C(NNC(=O)c1cc2c(s1)CCCC2)c1ccccc1` the TR-FRET ratio was 1550.
For `CCN1CCN(C(=O)CCN2C(=O)c3ccccc3C2=O)CC1`, the TR-FRET ratio was 1540.
For `COCc1c(C(=O)OCc2c(C)noc2C)oc2ccccc12`, the TR-FRET ratio was 1630.
Molecule `CC(C)(C)NC(=O)CN1CCC(NC(=O)C23CC4CC(CC(C4)C2)C3)CC1` has a TR-FRET ratio of 1580.
Molecule `C=CCn1nc(-c2ccccc2)c2c(C)onc2c1=O` has a TR-FRET ratio of 1650.
Work on `CCOC(=O)c1sc(NC(=O)COc2ncnc3ccccc23)c(C(=O)OCC)c1C` yielded a TR-FRET ratio of 1650.
Work on `Cc1ccc(C(=O)N/C(=C/c2cccs2)C(=O)NCC2CCCO2)cc1` (stereo unspecified) yielded a TR-FRET ratio of 1510.
`Fc1ccccc1Cc1ccc(Cl)nn1` gave a TR-FRET ratio of 1250.
With `CC1(C)CC(=O)C(C2c3ccccc3S(=O)(=O)c3ccccc32)C(=O)C1` the TR-FRET ratio was 1570.
`CCC(C)N(C(=O)COC(=O)C1C(C(=O)OC)=C(C)NC(C)=C1C(=O)OC)C1CCS(=O)(=O)C1` (stereo unspecified) gave a TR-FRET ratio of 1620.
Molecule `O=C(Cc1ccccc1)NNC(=O)C1CCN(c2ncccn2)CC1` has a TR-FRET ratio of 1500.
With `O=C(Cc1c(F)cccc1Cl)Nc1ccc(-n2cnnn2)cc1` the TR-FRET ratio was 1510.
`O=C(CCc1ccccc1)Nc1nn[nH]n1` showed a TR-FRET ratio of 1720.
In the case of `CCN(CC(=O)NCCc1ccccc1)S(=O)(=O)c1ccc(C)cc1`, the TR-FRET ratio was 1520.
Molecule `COc1ccc(NS(=O)(=O)c2cc(NC(=O)C3CCCCC3)ccc2N2CCOCC2)cc1` has a TR-FRET ratio of 1510.
In the case of `COc1ccc(CCNC(=O)COC(=O)C2CCCCC2)cc1`, the TR-FRET ratio was 1330.
With `C/C(=N\Nc1ncc(Cl)cc1Cl)c1cccs1` the TR-FRET ratio was 1400.
With `O=C(O)Cc1sc(-c2ccc(C(=O)O)cc2)nc1-c1ccccc1` the TR-FRET ratio was 1690.
For `CCC(C(=O)OCC(=O)Nc1ccc(C(=O)Nc2ccc(OC)cc2)cc1)c1ccccc1` (stereo unspecified), the TR-FRET ratio was 1460.
Molecule `Cc1ccc(S(=O)(=O)N2CCOCC2)cc1NC(=O)CSc1nnc(N)s1` has a TR-FRET ratio of 1740.
For `Cc1ccc(-c2nc(-c3cccnc3)sc2CC(=O)Nc2ccc(C)c(Cl)c2)cc1`, the TR-FRET ratio was 3550 (active).
